# Test results taken from PubChem BioAssay AID1273 (Columbia University Molecular Screening Center, 2008).
# About 1,200 (0.92%) of roughly 130,000 compounds were called active. The sample holds actives, similar compounds and a random draw of the others, so the mix is not that of the screen.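 How the source made its calls: active means inhibition above the mean plus 3 SD, with well images judged a real hit on visual review (cut at about 60% in these data, passing the limit was not always enough); inconclusive means inhibition over the cutoff but images rejected on review; inactive means inhibition not above the cutoff.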
# Assay: inhibitors of insulin promoter-driven GFP, primary screen, imaging, TRM-6 cells (human fetal islet line), eGFP reporter, cell count (AID 1273;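 on normalized cell count: cells exposed to compound for 48 h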)
# Details: at 2 µM, reporter expression induced with tamoxifen; inhibition: stronger effect = higher value; normalized cell count: measured here: cell count, toxicity
SMILES,inhibition,normalized cell count [%]
C=CCNC(=O)COC(=O)CNC(=O)c1cc(Cl)cc([N+](=O)[O-])c1,83.3% (active),37
Brc1ccc(-c2nnc(-c3ccccc3)o2)o1,19.1% (inactive),142
CCCc1nc2scc(-c3ccc(C)cc3)c2c(=O)n1N,81.5% (active),78.3
CCC(=O)c1ccc(OCC(O)Cn2nc(C)c(C(C)=O)c2C)cc1 (centres undefined),20% (inactive),57.4
C=C(Br)Cn1c(CCCC)nc2ccccc21,85.7% (active),72.7
C#CCOCCOCCOCCNc1nc(N2CCN(C(=O)[C@H](C(C)C)n3cc(CCO)nn3)CC2)nc(N2CCN(C(=O)[C@H]([C@@H](C)CC)n3cc(CCCN=C(N)N)nn3)CC2)n1,70% (active),95.3
O=C(CSc1nnnn1C1CCCC1)Nc1ccc2c(c1)OCCO2,73.3% (active),70.4
Cc1ccc(-n2cc(CN(C)Cc3nccn3C)c(-c3cccc(C)c3)n2)cc1,41.7% (inactive),124
CCOC(=O)c1cc(C)sc1NC(=O)C1CCC1,87.5% (active),161
COc1ccc(OC)c(Cc2nnc(CCC(=O)NC3CCCC3)o2)c1,11.1% (inactive),95.3
Cc1ccc(NC(=O)N2CCC(c3nc4c(nnn4Cc4c(F)cccc4Cl)c(=O)[nH]3)CC2)cc1,6.25% (inactive),107
CCSC1=NCCN1S(=O)(=O)c1ccc(F)cc1,7.69% (inactive),130
O=C(CNCc1ccc(Cl)cc1)Nc1cccc(C(=O)O)c1,38.5% (inactive),79.9
CN(C)c1ccc(/C=N\S(=O)(=O)c2ccccc2)cc1,-39.5% (inactive),46.9
Cc1ccc(C(=O)/C=C/c2c(C)nn(-c3ccccc3)c2Cl)cc1,-16.7% (inactive),102
CN(CC(=O)Nc1cccc2c1CCCC2)S(=O)(=O)c1ccc(Cl)cc1,38.5% (inactive),112
Cc1onc(-c2ccccc2)c1C(=O)N1CCOCC1,-90% (inactive),78.8
O=C(O)CSCC(=O)Nc1ccc(C(F)(F)F)cc1,29.4% (inactive),92.1
CCc1ccc(/C=C2\SC(N3CCOCC3)=NC2=O)cc1,16.7% (inactive),199
CN1CCN(C(=O)CCc2ncc(C(F)(F)F)cc2Cl)CC1,9.09% (inactive),150
COc1cc(NC(=O)COC(=O)c2cnc(C)cn2)c(C)cc1[N+](=O)[O-],27.3% (inactive),90.4
Cc1ccc(S(=O)(=O)Cc2cc(-c3ccc(Cl)cc3)no2)cc1,25% (inactive),128

SMILES,inhibition,normalized cell count [%]
Cc1cc(C#N)c(SCC(N)=O)nc1-c1ccc(F)cc1,14.3% (inactive),121
Cc1ccc(S(=O)(=O)NC(=O)COc2ccccc2C)cc1,81.2% (active),150
C/C(=C\C(=O)c1cccnc1)Nc1ccc(C)c(C)c1,85.7% (active),74
COC(=O)c1ccc(CN(c2ccccc2OC)S(=O)(=O)c2cccs2)o1,7.89% (inactive),71.6
Cc1nn(-c2ccc([N+](=O)[O-])cc2)c(N)c1-c1ccccc1,25% (inactive),95.4
Cc1onc(C(=O)NN)c1C(=O)N1CCN(C(c2ccccc2)c2ccccc2)CC1,81.8% (active),29.3
COc1ccc(-c2cn3cccnc3n2)cc1,23.5% (inactive),80.6
CC(/C=N/NC(=O)c1ccncc1)=C\c1ccco1,23.1% (inactive),115
CC(OC(=O)CCc1nc(=O)c2ccccc2n1C)C(=O)NCc1ccc2c(c1)OCO2 (centres undefined),-58.8% (inactive),141
Cc1ccc(C(=O)Cn2cccn2)cc1,-62.5% (inactive),90.7
O=[N+]([O-])c1ccc(N2CCN(S(=O)(=O)c3ccc4ccccc4c3)CC2)cc1NCc1ccco1,-18.5% (inactive),121
CSCC(NS(=O)(=O)c1ccc(C)cc1)C(=O)O (centres undefined),-387% (inactive),83.3
O=C(CSc1nnc(-c2cccs2)n1Cc1ccco1)c1ccc2c(c1)OCO2,17.6% (inactive),96.9
Cc1cc(NC(=O)CSc2nc3ccccc3n2CC(C)C)no1,-41.7% (inactive),96.4
O=C(Cc1cccc2ccccc12)NCCC1=CCCCC1,-22.2% (inactive),92.7
COc1ccc(N2C(=O)/C(=C\c3ccco3)N=C2SCC(N)=O)cc1Cl,91.7% (active),75.5
COC(=O)Cn1c(=NC(=O)c2cc(OC)c(OC)c(OC)c2)sc2cc(OC)ccc21,-14.3% (inactive),101
Cc1ccccc1NC(=O)c1nn(-c2ccc(F)c(F)c2)ccc1=O,25% (inactive),93.8
Cc1ccc(S(=O)(=O)N(C)C)cc1NC(=O)COC(=O)C1COc2ccccc2O1 (centres undefined),-44.4% (inactive),51.1
Cc1nnc(SCC(=O)N2CCN(c3ccccc3)CC2)n1-c1ccccc1,-41% (inactive),117
CCCN(C(=O)CSc1nnnn1C)c1c(N)n(Cc2ccccc2)c(=O)[nH]c1=O,-90.9% (inactive),30.3
COCn1c(COc2ccccc2)nc2ccccc21,30% (inactive),132

SMILES,inhibition,normalized cell count [%]
C/C(Cn1nnc2ccccc21)=N\OC(=O)c1cc(F)c(F)cc1Cl,-55% (inactive),99.6
CCSc1sc(CC)cc1C=O,57.1% (inactive),96.8
CC(O)c1cccc(NC(=O)Cc2cccc3ccccc23)c1 (centres undefined),-38.9% (inactive),41
CCOC(=O)C1(Cc2ccc(Cl)cc2)CCN(C(=O)C2=NNC(=O)CC2)CC1,-46.1% (inactive),93.7
S=C(NCc1cccnc1)Nc1ccc(Cl)cc1Cl,-31.6% (inactive),122
COc1ccc(C2CC(c3cccs3)=NN2C(=O)CSc2nncs2)cc1OC (centres undefined),66.7% (inactive),95.8
CCOC(=O)C1(Cc2cccc(OC)c2)CCN(C(C)CC(C)(C)O)CC1 (centres undefined),-275% (inactive),102
O=C(CCN1CCN(C/C=C/c2ccccc2)CC1)Nc1cccc(F)c1,-57.1% (inactive),154
O=C(CCN1C(=O)c2ccncc2C1=O)Nc1cc(F)ccc1F,25% (inactive),92
CCOC(=O)c1ccccc1NC(=O)CSc1nc2ccccc2c(=O)[nH]1,-83.3% (inactive),180
OC(c1nnc(-c2ccccc2)o1)c1cccs1 (centres undefined),75% (active),106
O=[N+]([O-])c1ccc(N2CCN(c3ccc(O)cc3)CC2)c(Cl)c1,86.7% (active),135
Fc1ccccc1N=C1Nc2cccc3cccc1c23,88.9% (active),172
CCOC(=O)c1nnn(-c2nonc2-n2cccc2)c1CN1CCOCC1,13.9% (inactive),62.1
CN(C)CCNC(=O)C(C(=O)c1ccccc1)n1ccccc1=O (centres undefined),86.7% (active),49.3
N/C(=N\OC(=O)/C=C/c1ccccc1)c1ccc(Br)cc1,14.3% (inactive),133
CN(C)/C=C(/C(=O)c1ccccc1)S(=O)(=O)c1ccc(Cl)cc1,-23.8% (inactive),70.5
C1CC1Cc1noc(CN2CCN(CC3CC3)CC2)n1,0% (inactive),97.5
O=C(CSc1ccsc1[N+](=O)[O-])N1CCCCC1,-33.3% (inactive),80.7
COCCNC(=S)N1CCC(NC(=O)C23CC4CC(CC(C4)C2)C3)CC1,21.4% (inactive),106
COc1ccc(N2CCN(c3ccc([N+](=O)[O-])cc3Cl)CC2)cc1,7.69% (inactive),106
CC(=O)c1cc(C#N)c(SCC(=O)C(C)(C)C)nc1C,65.4% (active),142

SMILES,inhibition,normalized cell count [%]
O=C(COC(=O)c1ccccn1)Nc1cccc2ccccc12,-83.3% (inactive),96
COCCNC(=O)COc1ccccc1C,20.8% (inactive),112
Cn1c(N)c(C(=O)COC(=O)c2cnc(Cl)c(Cl)c2)c(=O)n(C)c1=O,-42.9% (inactive),106
Cc1c(Nc2nc3ccccc3nc2NS(=O)(=O)c2cccs2)c(=O)n(-c2ccccc2)n1C,75% (active),38.1
Cc1ccc2nc(Nc3ncc4c(n3)CC(C)(C)CC4=O)nc(C)c2c1,-25% (inactive),96.8
O=C(CSc1nnnn1-c1ccc2c(c1)CCC2)Nc1ccc2c(c1)OCCO2,28.6% (inactive),88.2
Cc1nc([N+](=O)[O-])c(NCCCO)n1Cc1ccccc1,50% (inactive),125
Nc1ccc(-c2nnc(-c3ccc(-c4ccccc4)cc3)o2)cc1,46.7% (inactive),46.6
CCSc1ccccc1C(=O)Nc1ccc2c(c1)OCO2,-63.2% (inactive),84.3
Cc1nn(-c2ccccc2)c(Cl)c1/C=C/C(=O)c1ccc(O)cc1,-70.4% (inactive),111
N/C(=N\OC(=O)N1c2ccccc2Sc2ccccc21)c1ccc(Br)cc1,79.3% (active),124
Cc1cccc(NC(=O)CN2C(=O)c3ccccc3C2=O)c1C,-28.6% (inactive),79
O=[N+]([O-])/C(N=Nc1ccccc1)=N\Nc1ccccc1,7.14% (inactive),142
O=Cc1ccc(OCc2cn3ccccc3n2)cc1,36.4% (inactive),194
CNS(=O)(=O)c1ccc(NC(=O)C2CC(=O)N(c3ccc(Cl)cc3)C2)cc1 (centres undefined),63.6% (inactive),32.9
NC(=O)c1ccc(CN2CCC(Cc3ccccc3)CC2)cc1,-347% (inactive),40.1
O=C(c1snnc1-c1ccccc1)N1CCOCC1,-30.2% (inactive),64.9
Cc1ccsc1C(=O)N/N=C/c1ccc([N+](=O)[O-])cc1,6.67% (inactive),153
CC(C(=O)NC1CCCC1)N(c1ccc(Oc2ccccc2)cc1)S(C)(=O)=O (centres undefined),-15.8% (inactive),67.6
CC1Cc2ccccc2N1S(=O)(=O)c1c(N)n(C)c(=O)n(C)c1=O (centres undefined),-66.7% (inactive),73.2
CCN(/N=C/c1ccc(N(C)C)cc1)c1nc2ccccc2[nH]1,86.7% (active),159
